Compound activity from PubChem BioAssay.
A selection: hits, their analogues and other compounds. The true share with any hit is near 6.2%.
AI-2 QS modul – Vibrio harveyi AI-2 quorum sensing modulation. actives 0.4% (n = 300,000). activity change, % at 7.5 µM. Vibrio harveyi JMH597 AI-2 luminescence/OD600 ratio, 9 h; active compounds read low; strain lacks LuxN and CqsS sensors; 0 = neutral-control median; in the data active means activity change below about -75%, passing the limit was not always enough;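 further: luminescence divided by OD600 gain over 9 h not by final OD600 alone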
SUMO Mot1 rescue – inhibitors of SUMOylation pathway: yeast Mot1-301 growth rescue. S. cerevisiae Mot1-301 growth rescue, ATP luminescence, 38.5C; percent above DMSO median, 100 means doubled. growth rescue, % at 18.8 µM. actives 1% (n = 320,000);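 active means every valid replicate shows activation above 250% relative to neutral control wells; inactive means the rest, any valid replicate at or below 250%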;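 further: OY570 slx delta 5 strain wells were the positive control but not used for scaling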
NR3A LBD binder – NR3A (human) ligand-binding domain modulation; NR3A LBD differential scanning fluorimetry, Tm shift; 0% = protein alone, 100% = glycine-bound protein; actives 2.5% (n = 340,000); Tm shift relative to glycine control, % at 25 µM; AID 1259313;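 active means melting temperature shift of at least 10% of the positive control shift, at one fixed dose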
Cardio protect – protects H9c2 cardiomyocytes from peroxide injury; H2O2 injury protection, ATPLite, 2 h; protection from H2O2 cell death, % at 20 µM; actives 0.63% (n = 360,000); AID 588492;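 active means compounds giving at least 50% protection of heart cells from peroxide-induced death in the single-dose screen, raw or plate-pattern-corrected value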;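 further: 0% = DMSO wells with peroxide and 100% = DMSO wells without peroxide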
NTR1 agonist – NTR1 (human) agonism. P30989. actives 0.17% (n = 330,000). AID 493036. activation, % at 20 µM. NTR1-U2OS beta-arrestin-GFP spot imaging, agonist mode;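 active means activation at or above 40% of the spot to cytoplasm intensity ratio, with at least 20 cells analyzed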;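 further: 0% = DMSO without peptide and 100% = 100 nM NTR1 peptide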
Target sequence (P30989 whole entry, looked up): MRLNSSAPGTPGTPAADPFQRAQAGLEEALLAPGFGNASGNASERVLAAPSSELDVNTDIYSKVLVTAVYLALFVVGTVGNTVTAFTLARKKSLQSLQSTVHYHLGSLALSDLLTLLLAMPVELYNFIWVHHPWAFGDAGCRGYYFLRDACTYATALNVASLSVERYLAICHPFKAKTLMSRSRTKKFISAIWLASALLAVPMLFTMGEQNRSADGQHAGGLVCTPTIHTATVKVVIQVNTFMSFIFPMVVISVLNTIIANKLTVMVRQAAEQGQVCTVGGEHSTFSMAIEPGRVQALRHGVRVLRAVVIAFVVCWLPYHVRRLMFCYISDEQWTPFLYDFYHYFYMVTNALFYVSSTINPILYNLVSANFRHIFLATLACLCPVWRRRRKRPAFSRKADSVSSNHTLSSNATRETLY
AHR activator – human AHR activation. AHR-responsive luciferase reporter cells, luminescence. activation, % at 5 µM. actives 2.5% (n = 320,000); in the data active means activation above about 47%;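 further: 0% = vehicle wells and 100% = reference agonist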
An asterisk follows results filed as active.

`O=C(/C=C/[C@H]1O[C@@H](n2ccc(=O)[nH]c2=O)[C@H](O)[C@@H]1O)NCc1cccs1` gave Cardio protect -3.4.
For COC(=O)c1ccc(NC(=O)C(=O)N2CCN(C(=S)NCCc3ccccc3)CC2)cc1 the results were AI-2 QS modul 38.3, SUMO Mot1 rescue 19.9, NR3A LBD binder 14.8*, Cardio protect -5.9, NTR1 agonist 1.8 and AHR activator 2.7.
Screening O=C(Nc1ccc(N2CCOCC2)cc1)c1ccc(Cl)nc1 returned AI-2 QS modul -1.9, SUMO Mot1 rescue 5.3, NR3A LBD binder -1.7, Cardio protect 3.7, NTR1 agonist -0.5 and AHR activator 73.1*.
O=C(Nc1nccs1)c1ccc2ccccc2n1 was read as AI-2 QS modul 9.3, SUMO Mot1 rescue 44.1, NR3A LBD binder 0.9, Cardio protect -10.9, NTR1 agonist 1.0 and AHR activator 49.7*.
CCCc1c(C(=O)N/N=C/c2cccc(OCc3ccc(F)cc3)c2)nnn1-c1nonc1N was read as AI-2 QS modul 35.3, SUMO Mot1 rescue 6.1, NR3A LBD binder 35.0*, Cardio protect -9.8, NTR1 agonist 9.5 and AHR activator 0.7.
`CCOc1ccccc1NC(=O)Nc1cccc(NC(C)=O)c1` gave AI-2 QS modul 15.3, SUMO Mot1 rescue -5.3, NR3A LBD binder -20.0, Cardio protect 2.7, NTR1 agonist 0.8 and AHR activator 18.1.
`Cc1c(Cl)cccc1NC(=O)CC1Sc2ccccc2NC1=O` (stereo unspecified) gave AI-2 QS modul 20.0, SUMO Mot1 rescue 12.2, NR3A LBD binder 10.3*, Cardio protect 1.7, NTR1 agonist 0.4 and AHR activator 1.4.
For Cc1ccc(-c2cc3nc(-c4ccccc4)cc(N)n3n2)cc1 the results were AI-2 QS modul 5.5, SUMO Mot1 rescue -4.5, NR3A LBD binder 13.0*, Cardio protect -3.2, NTR1 agonist -0.4 and AHR activator 18.6.
For COC(=O)c1ccc(Cn2nnc3c(=O)[nH]c(C4CCCN(S(=O)(=O)c5ccccc5)C4)nc32)cc1 (stereo unspecified) the results were AI-2 QS modul 6.1, SUMO Mot1 rescue 14.9, NR3A LBD binder -13.9, Cardio protect 60.9*, NTR1 agonist 3.6 and AHR activator 0.0.
Screening COc1ccc(OC)c(NC(=O)c2[nH]c(C)c(C(C)=O)c2C)c1 returned AI-2 QS modul -2.4, SUMO Mot1 rescue 51.8, NR3A LBD binder 0.3, Cardio protect 9.4, NTR1 agonist 3.3 and AHR activator 75.2*.
`O=C1CSC(c2cccc(F)c2)N1c1ccccc1` (stereo unspecified) gave AI-2 QS modul 38.6, SUMO Mot1 rescue -0.2, NR3A LBD binder -6.6, Cardio protect 6.5, NTR1 agonist -1.3 and AHR activator -0.7.
`O=C(CCSc1nnc2scc(-c3ccccc3)n12)NCc1ccc2c(c1)OCO2` gave AI-2 QS modul 30.6, SUMO Mot1 rescue 3.2, NR3A LBD binder -0.9, Cardio protect 2.2, NTR1 agonist 0.7 and AHR activator 1.7.
CCOC(=O)c1c(C)[nH]c(C(=O)N(C)CC(=O)Nc2ccc(OCC)c(OCC)c2)c1C was read as Cardio protect -1.9.
CN(Cc1cccnc1)C(=O)c1cc(COc2ccc3c(c2)CCCC3)on1 was read as AI-2 QS modul -79.9*, SUMO Mot1 rescue 11.7, NR3A LBD binder 1.6, Cardio protect -19.2, NTR1 agonist 1.9 and AHR activator 12.4.
CC(Sc1nc(C(F)(F)F)nc2ccccc12)C(=O)NC1CCCC1 (stereo unspecified) was read as NR3A LBD binder -2.2, Cardio protect 0.7 and NTR1 agonist -0.2.
Nc1nonc1-n1nnc(C(=O)N/N=C/c2ccc(O)cc2)c1COc1ccc(F)cc1 was read as AI-2 QS modul 16.7, SUMO Mot1 rescue 15.5, NR3A LBD binder 3.8, Cardio protect 0.9, NTR1 agonist 7.1 and AHR activator 0.3.
Screening Cc1ccc(NC(=O)COc2ccc(-n3cnnn3)cc2)cc1C returned AI-2 QS modul 9.8, NR3A LBD binder 0.5, Cardio protect -9.8, NTR1 agonist 0.1 and AHR activator 0.8.
For O=C(CN1C(=O)S/C(=C\c2cc(Cl)c(O)c(Cl)c2)C1=O)Nc1ccccc1 the results were AI-2 QS modul -17.2, SUMO Mot1 rescue 14.9, NR3A LBD binder 11.7*, Cardio protect -0.9 and AHR activator 2.5.
For COc1ccccc1/C=N/NC(=O)CC(=O)NCc1cccnc1 the results were AI-2 QS modul 4.4, SUMO Mot1 rescue 0.0, NR3A LBD binder -0.7, Cardio protect 1.9, NTR1 agonist 6.6 and AHR activator 12.3.
COC(=O)[C@]1(C)N[C@H](CN(C)C(=O)Nc2ccc(C)cc2)[C@@H]2C(=O)N(C)C(=O)[C@@H]21 was read as SUMO Mot1 rescue -11.9, NR3A LBD binder 0.9, Cardio protect -2.9, NTR1 agonist -0.8 and AHR activator -0.6.
Screening Cc1ccc(-c2nn3c(C)nnc3c3ccccc23)cc1S(=O)(=O)NCCN1CCOCC1 returned AI-2 QS modul 25.4, SUMO Mot1 rescue -6.5, NR3A LBD binder -0.3, Cardio protect -0.6, NTR1 agonist 0.4 and AHR activator 0.2.
`Oc1ccc(/C=N/Nc2ccc(Cl)nn2)c(O)c1O` gave AI-2 QS modul -34.8, SUMO Mot1 rescue 14.9, NR3A LBD binder 22.2*, Cardio protect 13.4, NTR1 agonist -0.4 and AHR activator 14.6.
For O=C(CN1C(=O)NC2(CCCCCC2)C1=O)NCCc1ccc(F)cc1 the results were NR3A LBD binder 0.9, Cardio protect -5.5, NTR1 agonist -2.0 and AHR activator -1.1.
`CN(C)c1ccc(/C=N/NC(=O)c2nnn(-c3nonc3N)c2CN(C)c2ccccc2)cc1` gave AI-2 QS modul 14.4, SUMO Mot1 rescue 8.3, NR3A LBD binder 14.8*, Cardio protect -8.9, NTR1 agonist 2.7 and AHR activator -0.8.
CCn1c(SCC(=O)c2ccc3ccccc3c2)nnc1-c1ccco1 was read as AI-2 QS modul 2.4, SUMO Mot1 rescue 41.3, NR3A LBD binder -0.4, Cardio protect 1.0, NTR1 agonist 1.7 and AHR activator 77.8*.
Screening COc1cc(Cl)ccc1OCc1cc(C(=O)N(C)Cc2nnc(C)o2)no1 returned AI-2 QS modul 29.3, SUMO Mot1 rescue -7.5, NR3A LBD binder 10.3*, Cardio protect -0.5, NTR1 agonist 1.1 and AHR activator 0.3.
`Cc1cc(NC(=O)c2cccs2)n(-c2nc3ccccc3[nH]2)n1` gave AI-2 QS modul -1.2, SUMO Mot1 rescue -13.6, NR3A LBD binder -2.5, Cardio protect 10.8, NTR1 agonist 7.7 and AHR activator 13.8.
